# Compounds with a hit are over-represented: about 19% of the library has one in this group of screens.
# DT40 TDP1 CPT – growth inhibition of DT40 Tdp1-/-;hTDP1 cells with camptothecin (screen for TDP1 inhibitors) | AID 686979 | Potency, µM (doses to about 46.2 µM), for inactives: top-dose activity change, negative = growth inhibition, actives largely listed as inhibitors | chicken DT40 Tdp1-/-;hTDP1 cells + 20 nM CPT, ATP luminescence, 48 h | hit rate 12% among 420,000; further: potency means the concentration at half of the fitted maximal effect; nearly all actives have a fitted effect of over 55% in size
#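 Cell growth measured by CellTiter-Glo luminescence after a minimum 48 h, 37 C compound exposure with 20 nM CPT in Tdp1-knockout DT40 cells stably expressing hTDP1, seeded 400/well; qHTS titration format.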
# HT1080-NT tox – kills 2HG-producing HT-1080-NT fibrosarcoma cells | HT-1080-NT fibrosarcoma viability, CellTiter-Glo ATP luminescence, 48 h | Potency, µM (doses to about 46.1 µM), for inactives: at the highest dose activity, negative = less viability, hits mostly cytotoxic | hit rate 1.6% among 360,000;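 further: NT is the 2HG producing partner of a matched IDH1 knockdown line; potency means the concentration at half of the fitted maximal effect; 0% = DMSO-treated cells and -100% = media-only wells without cells; nearly all actives have a fitted effect of over 55% in size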
#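 Toxicity toward the 2HG-producing NT line was scored as %Activity, normalised to DMSO and no-cell wells, from CellTiter-Glo luminescence after 48 hours' treatment.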
# HT1080 IDH1KD tx – kills HT-1080 cells with IDH1 knockdown; hit rate 2% among 360,000; Potency, µM (top dose mostly 46.1 µM), without a hit: top-dose activity, negative = toxicity, usual class: cytotoxic; HT-1080 IDH1 knockdown viability, ATP luminescence, 48 h;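 further: potency means the concentration at half of the fitted maximal effect; 0% = DMSO wells and -100% = cell-free medium wells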
#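 HT-1080-IDH1KD cells (IDH1 knocked down), 750/well in RPMI with 5% FBS, treated with compound 48 h at 37 degrees C. Viability by CellTiter-Glo luminescence, normalised to DMSO and no-cell wells; concentration-response curves classed.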
# DT40 TDP1 no CPT – qHTS for Inhibitors of human tyrosyl-DNA phosphodiesterase 1 (TDP1): qHTS in cells in absence of CPT; DT40 Tdp1-/- hTDP1 cells, no CPT, ATP luminescence, 48 h; hit rate 15% among 420,000; Potency, µM (series often up to 46.2 µM), inactives show at the highest dose activity change, negative = growth inhibition, usual class: inhibitors; AID 686978, 2013; further: potency means the concentration at half of the fitted maximal effect; nearly all actives have a fitted effect of over 55% in size
#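 Stably hTDP1-transfected Tdp1-null chicken DT40 cells were treated with library compounds minus camptothecin and grown for at least 48 hr at 37 °C, after which cellular ATP was quantified by luminescence.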
# IL1B secr inh – inhibitors of inflammasome signaling (IL-1 beta secretion) | THP-1 LPS/ATP IL-1B secretion, AlphaLISA, 16 h; hits give low values | activity change, % at 57.5 µM | hit rate 4.7% among 360,000; in the data active means activity change below about -50%; inconclusive means mostly about -30% to -49%
#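 Secreted IL-1B measured by AlphaLISA bead assay after 16 h compound exposure of THP-1 cells; compounds (final up to 57.5 uM) added 1 h before LPS (250 ng/mL) and ATP (1.25 mM) stimulation; lower signal means less secretion.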
# The depositor's hits bear a star; i = inactive; ? = inconclusive; nt = not tested or not shown. Unless noted, the call rests on the fitted dose curve; in most records, active means well fitted curve in the direction sought with a large enough effect; inconclusive means small, poorly fitted or top-dose-only effect, or another doubt; inactive means no such curve, though single readings can be large; an effect the other way counts as inactive or inconclusive. Unless noted, on the % scale 0 is the no-effect control and ±100 the full control effect.
SMILES,DT40 TDP1 CPT,HT1080-NT tox,HT1080 IDH1KD tx,DT40 TDP1 no CPT,IL1B secr inh
COc1ccc(C(=O)Nc2ccccc2C(=O)Nc2cc(C)ccn2)cc1,?,?,?,18µM*,-23
COCCN(Cc1ccco1)C(=O)C1CCCN(c2ncnc3c2nc2n3CCCCC2)C1 (stereo unspecified),?,-2%,-11%,?,41
COC(=O)Cc1[nH]n(-c2nc3ccccc3s2)c(=O)c1C(C)=O,-18%,-25%,-19%,10µM*,-11
O=C(c1ccncc1)N(c1ccc2oc3c(c2c1)CCCC3)S(=O)(=O)c1ccc(F)cc1,?,-24%,?,?,-138*
Cc1cccc(N(C)S(=O)(=O)c2ccc(-c3cnc(C4CC4)o3)cc2)c1,0.029µM*,0.052µM*,?,0.037µM*,112
CCN(C(=O)COC(=O)c1ccc(F)c(S(=O)(=O)N2CCOCC2)c1)C1CCS(=O)(=O)C1 (stereo unspecified),15%,1%,0%,7%,i
N#Cc1c(C(F)(F)F)cc(-c2ccccc2Cl)[nH]c1=O,-21%,-7%,1%,-26%,25
C/C(=N\NC(=O)c1ccc(F)cc1)c1ccccn1,0.92µM*,?,?,1µM*,-66*
Cc1oc(-c2ccccc2NC(=O)C2CCC2)nc1CNC(=O)c1ccccn1,-29%,nt,nt,-21%,nt
CCn1c(=O)c2sccc2n2c(CCCC(=O)N3CCN(c4cc(C)ccc4C)CC3)nnc12,6.5µM*,nt,nt,6.5µM*,nt
Cc1cc(C(F)(F)F)nn1CCCNC(=O)c1cnccn1,-7%,10%,2%,1%,57
CC(C)Cn1c(N)c(C(=O)COC(=O)Cc2cccs2)c(=O)n(C)c1=O,18µM*,1%,-13%,23µM*,i
Cc1cccc(NC2=C(Cl)C(=O)OC2NC(=O)c2ccccc2)c1 (stereo unspecified),-16%,9%,-1%,-13%,-6
Fc1ccccc1N1CCN(c2nccn3nc(-c4ccc(Br)cc4)cc23)CC1,-1%,nt,nt,12%,nt
CCc1cccc(NC(=O)c2cc(S(=O)(=O)N3CCCCC3)ccc2N2CCOCC2)c1,21µM*,-7%,-9%,16µM*,?
COc1ccc(CNC(=O)Cn2ccc(NC(=O)OCc3ccccc3)nc2=O)cc1,?,-6%,8%,-9%,-16
Cc1ccc(-n2ncc(C(=O)N3CCN(Cc4ccccc4)CC3)c2C2CCN(C(=O)OC(C)(C)C)CC2)cc1,?,nt,nt,-16%,nt
CCN(CC(=O)Nc1ccc2c(c1)OCCO2)C(=O)c1ccc([N+](=O)[O-])s1,?,6%,0%,?,33
Cc1cccc2cc(CN(CCCO)C(=O)Nc3ccc(Cl)cc3)c(=O)[nH]c12,?,?,?,21µM*,?
CC(C)CC(C(=O)Nc1ccccc1)N1C(=O)C2C3C=CC(C3)C2C1=O (stereo unspecified),?,19%,6%,-19%,-8
Cc1cccc(NC(=S)NC2CC3CCC(C2)N3Cc2ccco2)c1C (stereo unspecified),-28%,0%,-27%,-7%,1
Cc1ccc(NC(=O)c2cc(N3C(=O)C=CC3=O)ccc2N2CCOCC2)cc1Cl,4.1µM*,-3%,16µM*,3.7µM*,-57*
O=C(CN1C(=O)NC2(CCc3ccccc32)C1=O)NCCc1ccccc1 (stereo unspecified),2%,11%,5%,-4%,5
COc1cc2oc(=O)c(CC(=O)NCCc3ccccc3)c(C)c2cc1Cl,-2%,nt,nt,-15%,nt
c1ccc2c(-c3ccc(OCCN4CCCCC4)cc3)c(-c3ccsc3)sc2c1,16µM*,-2%,-3%,16µM*,-4
SMILES,DT40 TDP1 CPT,HT1080-NT tox,HT1080 IDH1KD tx,DT40 TDP1 no CPT,IL1B secr inh
Fc1cccc2sc(Nc3nc4cc5c(cc4s3)OCO5)nc12,21µM*,?,?,?,12
N#C/C(=C\c1cn(-c2ccccc2)nc1-c1cccnc1)c1nnc2n1CCCCC2,?,-28%,-18%,?,-61*
O=C(NCC1CC1)c1ccc(Nc2nc3ccc(Br)cc3[nH]2)cc1,?,0%,2%,?,4
COc1ccc(CNC(=O)CCCn2ccc3cc(S(=O)(=O)N4CCCC4)ccc32)cc1,18µM*,?,?,12µM*,37
Cc1ccc(C(=O)N(C)CC(=O)Nc2ccc(Cl)c(C(F)(F)F)c2)cc1S(=O)(=O)N1CCCCC1,?,?,?,23µM*,-23
O=C(Nc1nc2cc3c(cc2s1)OCO3)C1CC1,4.1µM*,-2%,4%,3.7µM*,3
Cc1cccnc1C(c1ccc(F)cc1)N(C)C(=O)C1CCN(CCOc2ccc(Cl)cc2Cl)CC1 (stereo unspecified),26µM*,?,-29%,21µM*,-56*
CCOc1ccc(CCNc2ccc3nnc(-c4ccccc4)n3n2)cc1OCC,16µM*,16%,6%,?,31
Cc1ccc(NC(=O)CN2C(=O)CSc3ccc(S(=O)(=O)N4CCCCC4)cc32)cc1,?,-3%,?,-13%,-89*
CCOC(=O)c1c(C)n(-c2ccccc2)c2ccc(O)cc12,-28%,-19%,-18%,?,23
COc1ccc(NC(=O)CCNS(=O)(=O)c2ccc3c(c2)CC(C)N3C(=O)C2CC2)cc1 (stereo unspecified),?,4%,1%,-28%,36
Cc1cc(C)c2cc(C#N)c(N3CCCN(C(=S)NCCCN(C)C)CC3)nc2c1,?,?,?,23µM*,-56*
COc1ccc(-c2noc(CN(C)S(=O)(=O)c3ccc(Cl)cc3)n2)cc1OC,?,-15%,-27%,?,7
COc1cc(S(=O)(=O)N(Cc2cccnc2)Cc2cccc(OC)c2OC)ccc1-n1cnnn1,16µM*,-2%,-3%,?,-12
CN(C)S(=O)(=O)c1ccc(C(=O)NCCSc2ccccc2)cc1,-20%,-5%,-10%,?,-7
CN(C)S(=O)(=O)N1CCCC(C(=O)c2ccc(-c3ccccc3)c(F)c2)C1 (stereo unspecified),16µM*,-9%,?,15µM*,-5
CNc1ncnc2c1ncn2[C@H]1CN(CCc2ccccc2)C[C@@H](CO)O1,?,28%,3%,?,20
CCOC(=O)c1c(C)c(C(=O)N2CCN(c3ccc(F)cc3)CC2)c(C)n1C,?,-8%,-10%,?,6
O=C(O)c1cccc(COc2cccc3ccccc23)c1,0%,-13%,-13%,1%,11
COCCNC(=O)C1CCCN(Cc2cccc(C#N)c2)CC1 (stereo unspecified),5%,20%,?,4%,38
CCCCCCCCCC[n+]1cc(Br)cc(Br)c1,0.79µM*,nt,nt,0.45µM*,nt
